From PubChem BioAssay
A selection: hits, their analogues and other compounds. The true share with any hit is near 21%.
DT40 TDP1 CPT = DT40-hTDP1 cell growth loss with CPT | chicken DT40 Tdp1-/-;hTDP1 cells + 20 nM CPT, ATP luminescence, 48 h | Potency, µM (series often up to 46.2 µM), for inactives: at the highest dose activity change, negative = growth inhibition, hits mostly inhibitors | hit rate 12% among 420,000; also: potency is read from the fitted curve at half-maximal effect; % is scaled to controls: 0 for no effect and ±100 for the full control effect; nearly all actives have a fitted effect of over 55% in size
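Chicken DT40 Tdp1-/- cells complemented with human TDP1, 400 cells/well, exposed to compounds plus 20 nM camptothecin for at least 48 h at 37 C; viability read as ATP content by CellTiter-Glo luminescence.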
TDP1 cell noCPT = qHTS for Inhibitors of human tyrosyl-DNA phosphodiesterase 1 (TDP1): qHTS in cells in absence of CPT. DT40 Tdp1-/- hTDP1 cells, no CPT, ATP luminescence, 48 h. Potency, µM (top dose mostly 46.2 µM), without a hit: at the top dose activity change, negative = growth inhibition, actives largely listed as inhibitors. hit rate 15% among 420,000. AID 686978, 2013; also: potency is read from the fitted curve at half-maximal effect; % is scaled to controls: 0 for no effect and ±100 for the full control effect; nearly all actives have a fitted effect of over 55% in size
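DT40 Tdp1-/-;hTDP1 cells, no CPT (DMSO vehicle only), 400 cells/well; compounds pin-transferred; ≥48 hr, 37 °C; CellTiter-Glo 30 min RT dark, luminescence read.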
IL-1B inflam inh = inflammasome signaling inhibition, IL-1 beta readout | THP-1 LPS/ATP IL-1B secretion, AlphaLISA, 16 h; stronger effect = lower value | activity change, % at 57.5 µM | hit rate 4.7% among 360,000; in the data active = activity change below about -50%; inconclusive = mostly about -30% to -49%; also: % is scaled to controls: 0 for no effect and ±100 for the full control effect
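Secreted IL-1B measured by AlphaLISA bead assay after 16 h compound exposure of THP-1 cells; compounds (final up to 57.5 uM) added 1 h before LPS (250 ng/mL) and ATP (1.25 mM) stimulation; lower signal means less secretion.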
DRD3 agonist = activates the human D3 dopamine receptor | P35462 | D3R DiscoveRx beta-arrestin cells, luminescence, 90 min | max activation, % | hit rate 0.58% among 410,000 | AID 652048; in the data active = max activation above about 30%; also: 0% is about no effect
Target sequence (P35462 whole entry, looked up): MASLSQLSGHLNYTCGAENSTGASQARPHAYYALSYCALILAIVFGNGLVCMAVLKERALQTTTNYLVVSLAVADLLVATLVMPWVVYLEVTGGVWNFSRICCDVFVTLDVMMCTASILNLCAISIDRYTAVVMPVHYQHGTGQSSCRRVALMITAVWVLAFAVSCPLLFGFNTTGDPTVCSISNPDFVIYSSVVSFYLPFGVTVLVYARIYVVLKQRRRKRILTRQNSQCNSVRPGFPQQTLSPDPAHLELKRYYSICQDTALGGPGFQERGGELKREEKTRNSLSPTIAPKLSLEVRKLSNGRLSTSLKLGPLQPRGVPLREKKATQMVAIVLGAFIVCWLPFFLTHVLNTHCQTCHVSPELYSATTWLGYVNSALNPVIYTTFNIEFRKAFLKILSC
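Agonist mode: compounds and dopamine controls were applied to plated cells for 90 min at 37 degrees C after an overnight attachment at 1500 cells/well. Luminescent read-out followed 30 - 60 minutes at room temperature with DiscoveRx detection reagent.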
ClpP mod = qHTS Assay for Activators of ClpP; ATP-dependent Clp protease proteolytic subunit (Bacillus subtilis (strain 168)), P80244; purified B. subtilis ClpP, FRET peptide cleavage, 20 min; Potency, µM (top dose mostly 57.5 µM), for inactives: top-dose activity change, negative = active; hit rate 1.9% among 340,000; active = well fitted falling curve with a large enough effect; inconclusive = small, poorly fitted or top-dose-only effect; inactive = no such curve, though single readings can be large or run the other way; also: potency is read from the fitted curve at half-maximal effect; the source files actives as falling curves though it sought activators and does not explain the sign; nearly all actives have a fitted effect of over 65% in size
Target sequence (P80244 whole entry, looked up): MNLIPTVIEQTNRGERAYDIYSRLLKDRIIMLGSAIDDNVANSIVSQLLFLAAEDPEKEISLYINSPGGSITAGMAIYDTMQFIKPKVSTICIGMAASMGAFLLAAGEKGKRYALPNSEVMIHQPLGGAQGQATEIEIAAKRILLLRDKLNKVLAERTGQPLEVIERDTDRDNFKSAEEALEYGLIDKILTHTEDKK
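ClpP 10 microg/mL final, pH 8 Tris/KCl buffer with BSA, glycerol, Tween-20; compound pinned in; FRET-FV substrate; RT 20 min; Ex320/Em430; ΔFRET vs ADEP 5.8 microM, DMSO, no enzyme.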
D3 antag = blocks the human D3 dopamine receptor. P35462. D3R cells, DiscoveRx beta-arrestin luminescence, antagonist mode; stronger effect = lower value. max response, negative = inhibition, %. hit rate 2.5% among 360,000; in the data active = max response below about -50%; inconclusive = no clear call, values can overlap the other calls; also: % is scaled to controls: 0 for no effect and ±100 for the full control effect
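Cells expressing the human receptor were seeded at 1500 cells/well, incubated overnight at 37 degrees C in 5% CO2, then exposed to library compounds with dopamine controls for 90 minutes at 37 degrees C before luminescent detection.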
Active calls of the source: *; i = inactive; ? = inconclusive; . = no result shown; [ ] = another dose, or the depositor's remark. Unless noted, calls follow the shape of the dose curve; as a rule, active = well fitted inhibition curve with a large enough effect; inconclusive = small, poorly fitted or top-dose-only effect; inactive = flat fitted curve, though single readings scatter.

SMILES | DT40 TDP1 CPT | TDP1 cell noCPT | IL-1B inflam inh | DRD3 agonist | ClpP mod | D3 antag
O=C1C(=Cc2cn(-c3ccccc3)nc2-c2ccc(OCc3ccccc3)cc2)SC(=S)N1CCS(=O)(=O)O | 29µM* | ? | 34 | -10 | -4% | -16
COc1cc2c(cc1NC(=O)C(C)OC(=O)c1ccc(S(=O)(=O)Nc3ccccc3Cl)cc1)oc1ccccc12 (configuration not stated) | 23µM* | 18µM* | 0 | -16 | -4% | 27
O=C(CSCC(=O)Nc1ccccc1)N/N=C/c1c(O)ccc2ccccc12 | 4.5µM* | 4.5µM* | 108 | 2 | 1% | -20
Cc1ccccc1C(=O)Oc1c(Sc2ccccc2)c(C)nn1C(C)(C)C | ? | 15µM* | . | -18 | 1% | .
O=C(NCCCN1CCCCC1)c1[nH]c2ccccc2c1Sc1ccc(Cl)cc1 | 21µM* | 21µM* | . | 3 | -3% | .
Oc1c(C(Nc2ccccn2)c2ccccn2)ccc2cccnc12 (configuration not stated) | 0.82µM* | 0.82µM* | 93 | -3 | 1% | 19
CCCC1=[N+](CC(=O)c2ccc(Br)cc2)CCn2cccc21 | 0% | ? | -11 | 8 | . | 4
N#Cc1ccsc1NC(=O)CN(Cc1ccccc1)Cc1ccccc1 | 21µM* | 15µM* | 0 | -1 | -2% | -11
CN(Cc1ccccc1F)Cc1cc(=O)oc2cc(O)c(Cl)cc12 | 15µM* | 16µM* | 22 | 0 | . | -13
COc1ccc(CNC(=O)CN(C)Cc2ccc(C(C)(C)C)cc2)cc1 | ? | ? | -9 | -13 | 0% | -5
O=C(Nc1ccc(F)cc1)c1csc2c1CCCCC2 | ? | ? | . | -13 | -4% | .
COc1ccc(C(=O)N2CCN(c3ccc(C)cc3C)CC2)cc1OC | 21µM* | 26µM* | -17 | 0 | -19% | 4
Cc1ccc(NC(=O)CSc2nc3ccc(NC(=O)c4cccc(Cl)c4)cc3s2)c(C)c1 | ? | ? | . | 1 | ? | .
CCc1ccccc1Nc1nn2c(=O)c3ccc(C(=O)NCCCOC(C)C)cc3nc2s1 | ? | ? | . | -12 | -8% | .
COC(=O)c1cccc(C23CC4(C2)[C@H](CN(Cc2cccnc2)[C@@H]4c2ccccc2)C3c2ccc(Cl)nc2)c1 (some centres not stated) | ? | ? | 32 | 2 | 0% | 4
COc1ccccc1N1CCN(C(CNS(=O)(=O)c2cccs2)c2cccnc2)CC1 (configuration not stated) | ? | ? | -11 | -7 | 0% | -50*
COc1cccc(NC2=C(NCCO)C(=O)c3ccccc3C2=O)c1 | ? | ? | -74* | -4 | . | -9
O=C1SC(Nc2ccc(Cl)cc2)C(=O)N1Cc1ccccc1 (configuration not stated) | -4% | ? | . | 5 | -7% | .
CCOc1ccc(C2(C)NC(=O)N(CCN(C)C)C2=O)cc1 (configuration not stated) | 30% | 16% | 28 | 0 | . | 3
CCOc1ccccc1NC(=O)CN(c1ccc(OC)cc1)S(=O)(=O)c1c(C)noc1C | 2.9µM* | 3.3µM* | 41 | -4 | -1% | ?
O=C(CCN1C(=O)/C(=C/c2ccccc2Cl)SC1=S)N1CCCC1 | 9.2µM* | 6.5µM* | -64* | 1 | . | -2
CC(=O)Nc1cccc(NC(=O)c2ccccc2OCc2ccccc2)c1 | ? | ? | ? | 17 | . | 9
Cc1c(C2=CCN(S(=O)(=O)c3ccc(Cl)cc3)CC2)c2ccccc2n1CC(=O)N1CCCC1 | ? | ? | . | -16 | -9% | .
COc1cc(C2c3c(oc4ccc(C)cc4c3=O)C(=O)N2Cc2ccc(F)cc2)ccc1O (configuration not stated) | 5% | -11% | . | -12 | -7% | .
COc1ccc(NC(=O)CN2CCCC2c2cccs2)cc1S(=O)(=O)N1CCCCC1 (configuration not stated) | ? | ? | ? | 17 | -2% | 38
SMILES | DT40 TDP1 CPT | TDP1 cell noCPT | IL-1B inflam inh | DRD3 agonist | ClpP mod | D3 antag
CCCCc1cc(=O)oc2cc(C)c(CN3CCCC3)c(O)c12 | -29% | ? | 6 | 30* | -5% | 16
CC(=O)N1CCC2(CC1)CN(Cc1cc(C(F)(F)F)cc(C(F)(F)F)c1)C2 | 0% | -16% | . | . | . | .
O=C(N/N=C/c1cccc([N+](=O)[O-])c1)c1ccc(COc2ccccc2-c2ccccc2)cc1 | 21µM* | 23µM* | i | -6 | 2% | ?
S=C(NCc1ccccc1)NCc1ccco1 | -22% | -5% | -14 | 2 | -4% | -17
CC(=O)c1ccc(S(=O)(=O)N2CCCC(N(C)CCc3ccccn3)C2)cc1 (configuration not stated) | -5% | -19% | 6 | 0 | -6% | -6
Cc1cc(NC(=O)CCC(=O)N(CC(=O)NC2CCCC2)c2ccc(F)c(Cl)c2)no1 | -6% | -8% | 2 | -3 | . | 2
O=C(O)CCCN1C(=O)/C(=C/c2ccc(-c3nc4ccccc4s3)o2)SC1=S | ? | ? | 2 | -1 | -1% | -82*
COc1cccc(NC(=O)[C@H](Cc2ccccc2)NC(=O)[C@@H]2Cc3ccccc3CN2)c1 | ? | 2% | 11 | -5 | 1% | -1
CCC(=O)N1N=C(c2cccs2)CC1c1ccco1 (configuration not stated) | -12% | ? | -13 | -7 | . | -10
Cc1ccc(NC(=O)c2cnccn2)cc1S(=O)(=O)N1CCCCCC1 | ? | 23µM* | 14 | 3 | 0% | -9
CCOC(=O)[C@@H]1CSCCS(=O)(=O)N1Cc1ccccc1Br | -29% | -24% | 39 | 4 | -3% | 0
Nc1n[nH]c(N)c1N=Nc1cccc(F)c1 | ? | -12% | -78* | -7 | 2% | -2
COCCNC(=O)Cn1cc(S(=O)(=O)Cc2ccccc2Cl)c2ccccc21 | -23% | -12% | . | -10 | 2% | .
Fc1ccc(Nc2nc(N3CCOCC3)c3ccccc3n2)cc1 | ? | 23µM* | -78* | -1 | 60% | 25
